About 13,000 (27%) of roughly 48,000 compounds showed an effect of 50% or more. Some of the results follow.

The test system of this assay is Wolbachia pipientis. Nature of the assay: Anti-Wolbachia Cell-Based Screen. The arrangement: scale not given: in the data most compounds retested in dose-response had high values. Type of assay: functional. The settings on record: 5 µM.
Regarding `CCC(C)N(Cc1ccncc1)Cc1ccc(-n2cccn2)cc1` (stereo not drawn), the “Percent Effect” value came out at -9.551%.

On to `Cc1n[nH]cc1CNC1(c2ccc(F)cc2)CCCC1`, for which the “Percent Effect” value is given as 2.933%.

In the case of `Cc1noc(CN(C)c2ccccc2)n1`, the “Percent Effect” value is on record as 0.05791%.

On to `Cc1nc(C(C)(C)NCc2ncc(C3CC3)o2)sc1C`, for which the “Percent Effect” value worked out at -9.268%.

Turning to `CC(C(=O)N1CCN(c2ccc(F)cc2)CC1)n1ccnc1` (stereo not drawn), the “Percent Effect” value is 2.016%.

As to `CCCn1nc2c(cc1=O)CN(Cc1c(C)noc1C)CC2`, the “Percent Effect” value is on record as -3.39%.

Regarding `COCC[C@]1(O)CCN(S(=O)(=O)c2ccc(C)cc2OC)C[C@H]1C`, the “Percent Effect” value is on record as -114.9%.

Turning to `N#Cc1cc2c(nc1O)CCCCC2`, the “Percent Effect” value was determined as 109.4%.

`CC(C)OCCN1CCN(C(=O)c2cccc(-n3cccn3)n2)CC1`: the “Percent Effect” value is -4.895%.

Regarding `COc1cc(NC(=O)c2cc(C)sc2C)c(C(=O)N(C)C)cc1OC`, the “Percent Effect” value is -0.1136%.

Turning to `CC[C@H]1COCCN1C(=O)CCCn1nnc(-c2ccc(F)cc2)n1`, the “Percent Effect” value was -1.392%.

On to `c1cnn(CC2CCCN2Cc2ccc(-n3cccn3)cc2)c1` (stereo not drawn), for which the “Percent Effect” value turned out to be 123%.

For the molecule `N#Cc1c(N2CCN(CC3CCOC3)CC2)nc2ccccn12` (stereo not drawn), the “Percent Effect” value was -4.336%.

On to `c1ccc(-c2cnc(CNC3CCc4ncnn4C3)o2)cc1` (stereo not drawn), for which the “Percent Effect” value was 7.622%.

Turning to `COc1ccc(-n2c(CCC(=O)O)nc3ccccc32)cc1CO`, the “Percent Effect” value is on record as -17.89%.

For the molecule `CCCC(=O)NCCc1nc(N(C)C)ncc1-c1ccncc1`, the “Percent Effect” value is recorded as 150.4%.

For `O=C1CN(S(=O)(=O)c2ccc(F)cc2)CC(O)CN1CC1CC1` (stereo not drawn), the “Percent Effect” value stood at 106.3%.

Regarding `Cc1c[nH]cc1C(=O)N1CCN(Cc2nc(C(C)C)no2)CC1`, the “Percent Effect” value is recorded as -4.204%.

Consider `NC(=O)CCn1cc(CNCCCc2ccncc2)c2ccccc21`, for which the “Percent Effect” value turned out to be -11.7%.

Take `COCc1cnc2n1CCN(S(=O)(=O)c1c(C)nn(C)c1C)C2C` (stereo not drawn): the “Percent Effect” value is reported as -6.968%.

Consider `CCC[C@@H]1CN(Cc2nnc(-c3cccnc3)o2)C[C@H]1NC(C)=O`, for which the “Percent Effect” value is recorded as -9.676%.

In the case of `CC(CN1CCCCCC1)NCc1nncn1C1CCCCC1` (stereo not drawn), the “Percent Effect” value is given as -0.3524%.

For `Cc1ccc(C(=O)N2CCC(n3cc(CO)nn3)CC2)cn1`, the “Percent Effect” value is recorded as 1.663%.

As to `Cc1ccc(CN2CCC3(CCCN3S(C)(=O)=O)CC2)s1.O=C(O)C(F)(F)F`, the “Percent Effect” value was -3.179%.

In the case of `CN(C)Cc1cnc(C2CCN(C(=O)c3ccc(F)cc3)C2)[nH]1` (stereo not drawn), the “Percent Effect” value was 127.5%.

Turning to `c1cc2c(cc1-c1noc3c1CN(C1CCSC1)CC3)OCO2` (stereo not drawn), the “Percent Effect” value was 2.821%.

With `Cn1cccc1C(=O)OCCNC(=O)c1ccccc1`, the “Percent Effect” value is listed as -6.195%.

For `CCN1CCN(C(=O)CCc2c(C)noc2Cl)CC1`, the “Percent Effect” value is reported as 3.416%.

Turning to `COc1ccc(CCNC(=O)CN2CCOCS2(=O)=O)cc1`, the “Percent Effect” value is on record as -7.481%.

For `Cc1cc(NCc2ccccc2CN2CCCCC2)n2ncnc2n1`, the “Percent Effect” value came to -7.326%.

Consider `Cc1nc(CN(C)C(=O)Nc2cccc(C)c2C)no1`, for which the “Percent Effect” value was found to be 98.94%.

As to `O=C(O)C(F)(F)F.O=C(c1ccco1)N1CC[C@H]2[C@H]1CC(=O)N2c1cccnc1`, the “Percent Effect” value is recorded as -20.41%.

In the case of `Cc1nc(CN2CCCC(CCc3ccccc3C)C2)c[nH]1` (stereo not drawn), the “Percent Effect” value was 4.75%.

For the molecule `CCN(CC)CCNC(=O)c1nn(CC)cc1Cl`, the “Percent Effect” value is listed as 13.81%.

Regarding `Cc1c2c(C(F)F)cc(SCC(=O)O)nc2nn1C`, the “Percent Effect” value worked out at 97.91%.

In the case of `Cc1csc(CN2C[C@@H]3COC[C@]3(C(=O)NCc3ccco3)C2)n1`, the “Percent Effect” value turned out to be -36.74%.

Turning to `CN(C)CC1(O)CCCN(C(=O)c2ccccc2-n2cccn2)C1` (stereo not drawn), the “Percent Effect” value is on record as -10.31%.

Take `CNC(=O)c1cc2c(nc1NCC(C)C)CCN(CC1CC1)CC2.O=C(O)C(F)(F)F.O=C(O)C(F)(F)F`: the “Percent Effect” value is listed as 9.792%.

With `COc1ccc(C(C)N2CCC(NS(C)(=O)=O)CC2)cc1Cl` (stereo not drawn), the “Percent Effect” value is given as -1.711%.

On to `FC(F)(F)C1CCCn2c(CNCc3ccco3)nnc21` (stereo not drawn), for which the “Percent Effect” value came to 4.38%.

For `CC(Cc1cn(CCc2nc(N)cc(O)n2)nn1)c1ccccc1` (stereo not drawn), the “Percent Effect” value is on record as 116.8%.

In the case of `OCCNc1cc(N2CCN(Cc3ccccc3)C(CCO)C2)ncn1` (stereo not drawn), the “Percent Effect” value was 0.1628%.

Consider `CC(C)COCC1CN(C(=O)c2cscn2)Cc2ncn(C)c21.O=C(O)C(F)(F)F` (stereo not drawn), for which the “Percent Effect” value came out at 123.8%.

`CCC1c2cccn2CCN1C(=O)c1ccc2nonc2c1` (stereo not drawn): the “Percent Effect” value is reported as -3.198%.

Take `COc1cc(N2CCC(c3nccn3Cc3ccccc3)CC2)ncn1`: the “Percent Effect” value was determined as -9.757%.

In the case of `Fc1cnc(N2CCCn3c(nnc3Cn3ccnc3)C2)nc1.O=C(O)C(F)(F)F`, the “Percent Effect” value was -11.56%.

For the molecule `O=C(NC1(C(=O)NCC2CC2)CCCC1)C1Cc2cc(F)ccc2O1` (stereo not drawn), the “Percent Effect” value came to -11.6%.

Take `CCc1ccc2nc(C)cc(C(=O)N[C@@H]3CCCNC3)c2c1`: the “Percent Effect” value is recorded as -27.02%.

Regarding `COc1cccc2c1OCC(Cc1cc(C(N)=O)ccn1)C2` (stereo not drawn), the “Percent Effect” value is listed as 86.97%.

On to `COCC1CN(C(=O)CC2=CCCCC2)Cc2nnn(CC3CC3)c21` (stereo not drawn), for which the “Percent Effect” value is 25.21%.

With `CCN(Cc1ccco1)C(=O)Nc1cc(C(F)(F)F)c[nH]c1=O`, the “Percent Effect” value is reported as 8.276%.

`CCOCCCNC(=O)CCCC(=O)n1nc(C)c2ccccc21`: the “Percent Effect” value was found to be 114.3%.

Take `Cc1noc(C)c1-c1nc(C2CCCN(CCC(N)=O)C2)ccc1CO` (stereo not drawn): the “Percent Effect” value was 98.23%.

With `COC(=O)c1cccc(S(=O)(=O)Nc2ncc(C)s2)c1`, the “Percent Effect” value was -16.51%.

For `O=C(NC1CCC(C(=O)N2CCSCC2)CC1)N1CCC1` (stereo not drawn), the “Percent Effect” value is 3.195%.

Take `COCc1noc(-c2ccc(N3CCCC3c3ccc(F)cc3)nc2)n1` (stereo not drawn): the “Percent Effect” value is on record as 17.95%.

Turning to `CNc1cc(CCNC(=O)CC(C)C)nc(-c2ccccn2)n1`, the “Percent Effect” value is 101.5%.

As for `O=C(CCn1ccc(=O)[nH]c1=O)N1CCC(Oc2ncccc2Cl)CC1`, the “Percent Effect” value is 8.092%.

Take `CCn1ccnc1CN(C)Cc1nc(Cc2ccccc2Cl)no1`: the “Percent Effect” value is -11.87%.

For `Cc1ccc(NC(=O)CNc2ccn(CC(N)=O)n2)c(Cl)c1`, the “Percent Effect” value came to 2.31%.

Turning to `Fc1ccc(C2CN(CCc3ccncc3)CCO2)cc1` (stereo not drawn), the “Percent Effect” value is recorded as 89.73%.

Regarding `Cc1nc(-c2nnc(SCC(=O)O)n2C(C)c2ccccc2)co1` (stereo not drawn), the “Percent Effect” value was -6.545%.

As for `O=C(c1ccccc1)N1CC2(CCNC2)OCc2ccccc21` (stereo not drawn), the “Percent Effect” value is recorded as 116.8%.

For `CC(NC(=O)NC1CCN(Cc2ccccn2)CC1)c1ccco1` (stereo not drawn), the “Percent Effect” value came out at 5.238%.

For `O=C1C[C@H]2[C@H](CCN2C(=O)c2ccno2)N1CC1CC1`, the “Percent Effect” value amounted to 88.14%.

Turning to `Cc1nn(-c2ccccc2)c(C)c1CC(=O)NC1CC(=O)N(C)C1` (stereo not drawn), the “Percent Effect” value is recorded as 10.3%.

As for `Cc1cc(C)c(CNC(=O)NCC(O)c2cccc(F)c2)c(=O)[nH]1` (stereo not drawn), the “Percent Effect” value was found to be 0.6677%.

For the molecule `CNc1nc(CNC(=O)Nc2ccc(OC(C)C)cc2C)cs1`, the “Percent Effect” value is 3.504%.

Source of the values: ChEMBL document CHEMBL3988442, “University of Dundee, Small-Polar-MMV Screening Library” (2021).
